Consider 35 molecules from PubChem BioAssay.

The test system of the assay is Neuregulin-1 EGF-like domain. Put plainly: binders of neuregulin-1 EGF-like domain, primary screen, biochemical, small-molecule microarray, 635 nm fluorescence (AID 1081).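 Also: binding of the protein to compounds printed on small-molecule microarray slides.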 Particulars: small-molecule microarray binding, higher = more signal.
In turn, `C=CC[C@@]1(C(=O)NCC(O)CO)N=C(c2ccc(OCCCO)cc2)O[C@@H]1c1ccccc1CN=[N+]=[N-]` (stereo not given in full) returned a composite z-score of 1.23.
In the case of `CO[C@H]1COC(=O)[C@@H](C)NC(=O)CC=C[C@@H](C)[C@H](OC)COC(=O)CC=C[C@@H]1C`, the composite z-score is 0.479.
For the molecule `CC(C)C[C@@H]1NC(=O)[C@H]2C[C@@H](C(=O)NCCCCCC[N+](C)(C)C)[C@@H](c3ccc(O)cc3)N2C1=O`, the composite z-score was found to be 1.41.
As for `Cc1ccc(S(=O)(=O)N[C@H]2COC(=O)CC=C[C@H](C)COC(=O)N[C@@H](C)C(=O)CC=C[C@@H]2C)cc1`, the figure is 0.527; as for `C#CCCCON=C1C[C@@H](O)[C@@H](O)[C@@H]2[C@@H]3C(=O)N(Cc4ccc5c(c4)OCO5)C(=O)[C@@H]3CC[C@@H]12`, 0.562; as for `CO[C@H]1COC(=O)[C@@H](OCc2ccccc2)C=C[C@H](C)[C@@H](OC)COC(=O)[C@H](OCc2ccccc2)C=C[C@@H]1C`, -0.669.
With `COCCOC(=O)N1C(=O)[C@@]2(c3cc(C#CCCO)ccc31)[C@H](c1ccc(OCCO)cc1)N1[C@H](c3ccccc3)[C@H](c3ccccc3)OC(=O)[C@H]1[C@@H]2C(=O)NC[C@H](O)c1ccccc1` the figure was 1.25; with `NC(=O)NCC#Cc1ccc2c(c1)[C@]1(C(=O)N2)[C@H](c2ccccc2OCCO)N2[C@H](c3ccccc3)[C@H](c3ccccc3)OC(=O)[C@H]2[C@@H]1C(=O)N1CCN(c2ncccn2)CC1`, 1.07; with `COCCOC(=O)N1C(=O)[C@@]2(c3cc(C#CCCO)ccc31)[C@H](c1ccc(O)cc1)N1[C@H](c3ccccc3)[C@H](c3ccccc3)OC(=O)[C@H]1[C@@H]2C(=O)Nc1nc2ccccc2s1`, 1.15.
Turning to `C=C(COC)C(=O)CC[C@H](OC(=O)c1ccccc1-c1ccccc1C(=O)O)c1cccc(OCCO)c1`, the composite z-score turned out to be 1.37.
Take `COC(=O)C(CC#Cc1ccc2c(c1)[C@]1(C(=O)N2)[C@H](C(=O)N2CCCCCCC2)[C@H]2C(=O)O[C@H](c3ccccc3)[C@H](c3ccccc3)N2[C@@H]1c1ccc(O)cc1)C(=O)OC`: the composite z-score was -0.466.
With `CCCC[C@H]1OB(O)C[C@H]2C1=C(COC)C[C@H]1C(=O)N(Cc3ccccc3)C(=O)[C@H]12` the figure was -0.334; with `COCCOC(=O)N1C(=O)[C@@]2(c3cc(C#CCCO)ccc31)[C@H](C(=O)N1CCCCCCC1)[C@H]1C(=O)O[C@H](c3ccccc3)[C@H](c3ccccc3)N1[C@@H]2c1ccc(O)cc1`, 1.13.
`Cc1ccc(S[C@]2(C(=O)O)CC(=O)N(Cc3ccccc3)[C@@H]2c2ccc(CO)cc2)cc1` registered a composite z-score of 0.736.
With `COCCOC(=O)N1C(=O)[C@@]2(c3cc(C#CCNC(N)=O)ccc31)[C@H](c1ccc(OCCO)cc1)N1[C@H](c3ccccc3)[C@H](c3ccccc3)OC(=O)[C@H]1[C@@H]2C(=O)Nc1nc2ccccc2s1` the figure was -0.757; with `C=CC[C@@]12N=C(c3ccc(OCCCO)cc3)O[C@@H]1c1ccccc1CN(Cc1ccccc1)C2=O`, 1.16.
With `O=C(NCC(O)CO)[C@]1(Cc2ccccc2)N=C(c2ccc(OCCCO)cc2)O[C@@H]1c1ccccc1` (stereo not given in full) the figure was 0.868; with `C=CCNC(=O)[C@H]1[C@@H]2C(=O)O[C@@H](c3ccccc3)[C@@H](c3ccccc3)N2[C@@H](c2ccccc2OCCO)[C@]12C(=O)N(C(=O)OCCOC)c1ccc(C#CCNC(N)=O)cc12`, 1.06; with `C=CCC(OC(C)=O)[C@@H]1[C@@H](N(Cc2cccc3ccccc23)C(=O)Cc2ccc(F)cc2)c2cc(OCCCO)ccc2N1C(=O)Cc1ccc2ccccc2c1` (stereo not given in full), -0.607.
With `COC(=O)c1ccc(C#CC(NP(=O)(c2ccccc2)c2ccccc2)c2ccccc2)cc1` (stereo not given) the figure was 1.36; with `C[C@H]1COC(=O)[C@H](Cc2ccccc2)NC(=O)[C@@H](C)COC(=O)[C@H](Cc2ccccc2)NC1=O`, 1.11.
Molecule `CCOC(=O)C[C@H]1[C@H](OC(=O)c2cc3ccccc3oc2=O)[C@@H](NC(=O)C2CCCCC2)c2cc(OCCCO)ccc2N1C(=O)c1ccc2ccccc2n1` came in with a composite z-score of 0.675.
With `COc1cccc([C@@H]2[C@@H](C)CC[C@H]3C(=O)N(C)[C@@H](C(C)C)C(=O)N23)c1` the figure was 0.475; with `COCC(=C=CC[C@H](O)c1ccc(OCCO)cc1)C[C@H](O)c1ccccn1`, 1.27.
With `C=C(CCCC)C(=O)CC[C@@H](OC(=O)c1cccnc1)c1cccc(OCCO)c1` the figure was 0.586; with `CC(C)NC(=O)[C@@]1(Cc2ccccc2I)c2ccccc2C(=O)N(C2CCCCC2)[C@H]1c1ccc(CO)cc1`, 1.38; with `NC(=O)[C@H]1[C@@H]2C(=O)O[C@@H](c3ccccc3)[C@@H](c3ccccc3)N2[C@@H](c2ccc(O)cc2)[C@]12C(=O)Nc1ccc(C#CCCO)cc12`, 1.12.
The molecule `C=CCNC(=O)[C@@H]1[C@H]2C(=O)O[C@H](c3ccccc3)[C@H](c3ccccc3)N2[C@H](c2ccc(OCCO)cc2)[C@@]12C(=O)N(C(=O)OCCOC)c1ccc(C#CC3(O)CCCCCC3)cc12` registered a composite z-score of 1.03.
As for `CSCC[C@@H]1NC(=O)CC=C[C@@H](C)COC(=O)[C@H](CCSC)NC(=O)CC=C[C@@H](C)COC1=O`, the figure is -0.26; as for `COC(=O)[C@@]1(Cc2ccc(OC)cc2)[C@H]2c3cc(C(=O)N(C)C)n(CCc4ccc(OC)c(Br)c4)c3C[C@H]2CN1C(=O)c1ccccc1`, 1.34.
On to `C#C[C@H](O[Si](C#Cc1ccccc1)(C(C)C)C(C)C)c1ccccc1`, for which the composite z-score was -0.305.
With `COCCCNC(=O)[C@@H]1c2ccccc2C(=O)N(CC23CC4CC(CC(C4)C2)C3)[C@H]1c1ccc(CO)cc1` the figure was 1.1; with `C[C@H]1C2[C@H](Cc3ccccc3)NC(=O)[C@]23C(=O)N[C@H](Cc2ccccc2)C(=O)N[C@@H](Cc2ccccc2)C(=O)NC/C=C\C/C=C/C3[C@@H]2O[C@]12C` (stereo not given in full), -0.199.
Take `CO[C@]12C=C(Br)[C@@H](C[C@@H]1c1ccccc1)[C@@]1(CO1)C2=O`: the composite z-score was -0.356.
With `CO[C@H]1COC(=O)[C@@H](C)COC(=O)[C@H](Cc2ccccc2)NC(=O)CC=C[C@H]1C` the figure was -0.703.
